Screens: PubChem, SRMLSC
Spn MK inh: S. pneumoniae mevalonate kinase inhibition. inhibition, % at 10 µM. purified MK, PK/LDH-coupled NADH absorbance 340 nm. 0.48% of 65,000 active;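 active means ranked among the strongest by inhibition in the single 10 µM screen, a fixed top-ranked set picked for dose follow-up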
DPM-DC inhibit: inhibitors of Streptococcus pneumoniae diphosphomevalonate decarboxylase | purified DPM-DC, PK/LDH coupled NADH fluorescence | calls only at 10 µM | 0.49% of 65,000 active;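 active means the 320 compounds with the highest percent inhibition in the single-dose primary screen, excluding strongly autofluorescent ones, cut at about 32% in these data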;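 further: kinetic rate of NADH fluorescence loss reporting ADP formed by the decarboxylase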
A340 absorber: compound absorbs light at 340 nm; compound absorbance at 340 nm, fold over control; fold change at 10 µM; 65,000 tested, under 10 active; AID 708;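 active means at 10 µM dose, initial 340 nm absorbance at least 2 fold that of control wells; inactive means change under 2 fold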;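 further: initial absorbance extrapolated from kinetic A340 decline of NADH oxidation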
Fluor 339 460: intrinsic fluorescence of library compounds, ex339/em460 – biochemical, MLSMR library, data from DPM-DC assay, artefact control, profiling panel; fluorescence fold increase at 10 µM; 5.5% of 65,000 active; AID 709; compound autofluorescence, ex339/em460 nm, NADH buffer; active compounds read high; 1 = no-compound wells, NADH background;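 active means at 10 µM, mean starting fluorescence two-fold or more over control wells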;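 further: signal is the first read of a kinetic run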
NADH coupling: inhibition of NAD/NADH coupling enzymes, library profiling. IC50, µM (titrated, usually from 10 µM), without a hit: at the top dose inhibition. 0.02% of 65,000 active. coupled PK/LDH NADH assays, four targets;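 active means single-dose screening hits from any of four coupled enzyme assays that gave an IC50 when retested across doses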;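 further: the DPM-DC format reads NADH fluorescence rather than 340 nm absorbance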
Spn PMK inh: blocks S. pneumoniae phosphomevalonate kinase; purified PMK, PK/LDH-coupled NADH absorbance 340 nm; inhibition, % at 10 µM; 0.49% of 65,000 active; AID 539;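 active means top-ranked compounds by inhibition in the single 10 µM screen, taking a fixed number of the strongest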;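 further: 0% = full reaction with DMSO carrier and 100% = background rate without enzyme reaction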
Starred values were filed as active, the others as inactive; i = inactive; / = no result given; + = active, no number. Sampled rows, rich in hits. Any-hit rate of the full collection: about 6.8%.

SMILES | Spn MK inh | DPM-DC inhibit | A340 absorber | Fluor 339 460 | NADH coupling | Spn PMK inh
CCc1cc2cc3c(cc2nc1SCC(=O)Nc1cc(C)on1)OCO3 | 5 | i | 1.1 | 1.5 | 10% | 13
Cc1ccc2[nH]c3c(=O)n(CCN4CCNCC4)cnc3c2c1 | 8 | i | 1 | 3.1* | 12% | 11
CC1(C(=O)N(CC(=O)NC2CCCC2)C2CCCC2)CC(=O)N=C2C=CC=CN21 (configuration not stated) | 5 | / | 1 | 3.8* | 7% | 8
Cc1ccc2nc3c(cc(C#N)c(=O)n3CC3CCCO3)c(=O)n2c1 (configuration not stated) | 8 | / | 1.1 | 3.8* | 11% | 14
Cc1cc(=O)[nH]c(SCc2nc3ncccn3c2Br)n1 | 6 | / | 1 | 2.5* | 4% | 0
O=C(c1cccn2c(=O)c3cc(Cl)ccc3nc12)N1CCN(Cc2ccc3c(c2)OCO3)CC1 | 0 | / | 1.1 | 4.9* | 9% | 17
Cc1cc2oc(=O)cc(CN3CCCCC3C)c2c(C)c1Cl (configuration not stated) | 5 | i | 1 | 1.1 | 6% | 12
CC(C)CN1CN(S(=O)(=O)c2cccs2)c2nc3ccccc3nc21 | 9 | i | 1.1 | 1.4 | 5% | 7
O=C(CCCCCN1C(=O)c2ccccc2C1=O)NCc1ccccn1 | 0 | i | 1 | 1.1 | 7% | 21
CC(C)=CC1C(C(=O)Nc2ccc(Br)cn2)C1(C)C (configuration not stated) | 6 | i | 1 | 1.1 | 6% | 11
CCN(CCNC(=O)c1cc(C)nn1-c1ccccc1)c1ccccc1 | 10 | i | 1 | 1.1 | 3% | 0
COc1ccc(OC)c2c(N3CC(C)OC(C)C3)cc(C(F)(F)F)nc12 (configuration not stated) | 5 | i | 1 | 2.1* | 14% | 20
CCC(=O)c1ccc(OCCSc2ncccn2)cc1 | 4 | i | 1 | 1 | 2% | 2
O=C(OCC#CCSc1nnc(-c2ccccc2)o1)c1cccs1 | 6 | i | 0.98 | 0.99 | 2% | 0
CCOc1ccccc1C(=O)Nc1ccc2nc(N3CCN(c4ncccn4)CC3)cc(C)c2c1 | 4 | / | 1.1 | 2.2* | 7% | 9
CC(C)(C)NC(=O)CN(C(=O)C1(C)CC(=O)N=C2C=CC=CN21)C1CCCC1 (configuration not stated) | 0 | / | 1.1 | 3.8* | 11% | 21
COc1cccc(-c2cc3nc(-c4ccccc4)cc(N4CCC5(CC4)OCCO5)n3n2)c1 | 2 | / | 1 | 2.1* | 8% | 13
CN(C(=O)c1ccccn1)c1nnc(-c2ccncc2)s1 | 11 | / | 0.98 | 2.3* | 4% | 9
CC(=O)Nc1cccc(NC(=O)c2c(-c3ccccc3Cl)noc2C)c1 | 7 | i | 1 | 1 | 4% | 4
COCCN1C=C(C(=O)OC)C(c2ccc(OC)c(OC)c2)C(C(=O)OC)=C1 | 8 | / | 1.1 | 2.2* | 11% | 14
CN1CCN(c2nc3c(c(=O)n(C)c(=O)n3C)n2Cc2cccc3ccccc23)CC1 | + | i | 0.98 | 1 | 5% | 3
CSC1=NC(NCCCO)c2c(sc3c2CC(C)(C)OC3)N1 (configuration not stated) | 8 | i | 1 | 2.9* | 10% | 7
Cc1ccc2[nH]c(=S)cc(C)c2c1 | 7 | i | 0.98 | 1.1 | 7% | 15
COc1ccc(OC)c(C(=O)c2ccc(C(=O)N3CCCCC3)cc2)c1 | 7 | i | 1 | 1.1 | 2% | 0
Cc1ccc2nc3c(cc(C(=O)NCC4CCCO4)n3C)c(=O)n2c1 (configuration not stated) | 0 | / | 1 | 3* | 1% | 8
SMILES | Spn MK inh | DPM-DC inhibit | A340 absorber | Fluor 339 460 | NADH coupling | Spn PMK inh
Cc1ccc(-c2nnc(SCC(=O)O)n2N)cc1 | 12 | i | 1 | 1.1 | 7% | 10
O=C(CCc1nc(-c2ccccc2F)no1)NCCc1ccccc1Cl | 0 | i | 1 | 1.1 | 5% | 16
O=c1[nH]c(-c2ccncc2)nc2ccccc12 | 21 | + | 1.1 | 1.2 | 24% | 18
O=C(COc1ccc2c(c1)CCC2)N1CCc2ccccc21 | 2 | i | 1 | 1.1 | 5% | 13
CCOc1cccc(C(=O)Nc2cccc(-c3nnc(-c4ccc(C)cc4)o3)c2)c1 | 0 | / | 1.4 | 3.6* | 1% | 1
N#Cc1nc(COc2ccccc2)oc1N1CCN(c2cccc(Cl)c2)CC1 | 0 | i | 1.1 | 1.1 | 0% | 1
Nc1ccc2oc(CCc3ccccc3)nc2c1 | 7 | i | 0.97 | 1.2 | 9% | 12
CCn1cc(C(=O)NCCCN2CCC(C)CC2)c2cc(OC)c(OC)cc2c1=O | 1 | i | 1.1 | 1.1 | 1% | 2
C=CCNc1nc2c(c(=O)n(C)c(=O)n2C)n1CC(=C)C | 7 | i | 1.1 | 1.1 | 7% | 14
COc1ccccc1Oc1c(C)oc2c(CN3CCN(CCO)CC3)c(O)ccc2c1=O | 0 | / | 1.1 | 4* | 4% | 7
CCOc1ccc(CCNC(=O)C2CCN(c3nn4c(=O)cc(C)nc4s3)CC2)cc1OCC | 0 | i | 1 | 1.1 | 5% | 16
COCC(COCCCNC(=O)Nc1ccc(Br)cc1)OC (configuration not stated) | 0 | i | 1 | 1.1 | 0% | 1
CCCn1cnc2c(cnn2-c2ccc(F)cc2)c1=O | 6 | i | 0.97 | 1 | 4% | 27*
Cn1c(=N)c(S(=O)(=O)c2ccc(Cl)cc2)cc2c(=O)n3ccccc3nc21 | 7 | i | 0.98 | 1.8 | 6% | 11
N=c1c(C(=O)NC2CCCC2)cc2c(=O)n3ccccc3nc2n1C1CCCC1 | 0 | / | 1 | 5.2* | 6% | 12
CN(C)CCNC(=O)c1ccc2c(c1)N(Cc1ccc(F)cc1)CCS2 | 10 | / | 1 | 2* | 15% | 20
Cc1nc2ccc3nc(NC(=O)c4ccco4)sc3c2s1 | 1 | i | 1.2 | 1.3 | 12% | 30*
Cn1c(CN2CCOCC2)nnc1SCC(=O)NCCc1ccccc1 | 7 | i | 0.98 | 1.1 | 2% | 8
COCCOC(=O)c1c(C)oc2ccc(NS(=O)(=O)c3ccc(F)cc3)cc12 | 10 | + | 0.99 | 1 | 5% | 0
COc1ccc(-c2nn3c(-c4ccccn4)nnc3s2)cc1OC | 7 | + | 1.1 | 1.4 | 15% | 5
c1ccc(Cc2nnc3sc(-c4ccc5c(c4)OCO5)nn23)cc1 | 6 | / | 1.1 | 3.5* | 5% | 4
Cc1ccc(C(=O)Nc2cnc3sc(C)nn3c2=O)cc1 | 7 | i | 1.1 | 1.1 | 6% | 5
